The sample as a whole holds a higher share of hits than the screen did.
Ub-GFP proteasome: proteasome inhibitors stabilizing ubiquitin-GFP reporter; Ubiquitin-GFP reporter cells, proteasome inhibition, GFP fluorescence; response scale: untreated = 0%, 10 µM MG-132 = 100%; Potency, µM (doses to about 45.9 µM), inactives show at the top dose activation (GFP accumulation), most hits filed as activators; 67,000 tested, under 10 active; AID 526; active = well fitted activation curve with a large enough effect, not every such curve was filed as active; inconclusive = small, poorly fitted or top-dose-only effect, or another doubt; inactive = no such curve, though single readings can be large or run the other way; also: potency is read from the fitted curve at half-maximal effect
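U2OS cells stably expressing ubiquitin(G76V)-GFP, seeded overnight in 0.5% FBS medium, were exposed to compounds (qHTS, 46 uM to 2.9 nM) for 4 hr at 37 °C. GFP-positive cells were counted by laser cytometry (488 ex/515 em), normalized between basal and 10 uM MG-132.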
ERK AVP block: vasopressin-driven ERK pathway inhibition; Potency, µM (doses to about 57.5 µM), for the others: at the top dose activity, negative = inhibition, most hits filed as inhibitors; 72,000 compounds, 0.99% hits; HEK293-V1b, vasopressin-stimulated pERK AlphaScreen; also: potency is read from the fitted curve at half-maximal effect; % is scaled to controls: 0 for no effect and ±100 for the full control effect; nearly all actives have a fitted effect of over 55% in size
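V1b-HEK293 cells; cpd 30 min 37C; 25 nM vasopressin 5 min; lyse 10 min; AlphaScreen beads 5 hr RT. Normalized to DMSO basal and 25 nM vasopressin; AC50 by Hill fit.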
Imprint erasure: induces erasure of genomic imprints in mouse ES cells. mouse ES Peg3-LacZ reporter, beta-gal luminescence, 40 h. Potency, µM (doses to about 60.7 µM), for the others: top-dose activity change, positive = activation, usual class: activators. 110,000 compounds, 0.02% hits. AID 1948; also: potency is read from the fitted curve at half-maximal effect
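Each well holds 300 Peg3LacZ-Neo (maternal) female ES cells incubated 40 h at 37C, 5% CO2. LacZ is measured by BetaGlo luminescence, with AC50 and maximum efficacy derived from dose-response curves.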
Epigenetic mod: epigenetic modulators derepressing GFP locus in mouse cells; mouse C127i GFP locus derepression, cytometry, 30 h; Potency, µM (titrated, usually from 46.1 µM), for inactives: at the top dose GFP derepression (activation); AID 597; 68,000 compounds, 0.09% hits; also: % of control where 0% means no effect
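Murine C127i mammary cells carrying a silenced, stably integrated CMV-driven GFP reporter were treated with compound for 30 hours at 37 C. After PBS washes, GFP-positive cells were counted by laser-scanning microplate cytometry.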
HBB splice mod: modulators of hemoglobin beta chain splicing; HBB splicing reporter cell assay, activation; EGFP reporter with mutant IVS2-654 intron; response scale: normalised to 500 nM splice-correcting PNA; Potency, µM (doses to about 46.1 µM), inactives show at the top dose activation, usual class: activators; 65,000 compounds, 0.06% hits; AID 925; also: potency is read from the fitted curve at half-maximal effect; 0% is about no effect
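Compounds were applied for 2 days to HeLa EGFP-654 cells, 500/well in Optimem with 2% FCS. The reporter's EGFP is disrupted by mis-splicing of beta-globin intron IVS2-654. Readout: summed well GFP fluorescence from 488 nm laser scanning; reference was 500 nM antisense […] 654 PNA.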
Starred values were filed as active, the others as inactive; ! = not confirmed by another sample; [ ] = remark or other dose. Unless noted, calls follow the shape of the dose curve; as a rule, active = well fitted curve in the direction sought with a large enough effect; inconclusive = small, poorly fitted or top-dose-only effect, or another doubt; inactive = no such curve, though single readings can be large; an effect the other way counts as inactive or inconclusive.

For CCOCCCNC(=O)C(=O)Nc1c2c(nn1-c1ccccc1)CSC2 the results were Imprint erasure -11%[10.9 µM].
`COc1ccccc1OCc1ccc(C(=O)Nc2ccncc2)o1` gave Ub-GFP proteasome -4%, ERK AVP block 16µM*, Imprint erasure 17%, Epigenetic mod 2% and HBB splice mod 0%.
Screening CN1CCN(c2cc3c(c4c2[nH]c2ccccc24)C(=O)CC(C)(C)C3)CC1 returned Ub-GFP proteasome 0%, ERK AVP block 32µM*, Imprint erasure -37% and HBB splice mod -1%.
For COC(=O)CSc1nsc(SCC(=O)OC)c1C#N the results were Ub-GFP proteasome -6%, ERK AVP block 16µM*, Imprint erasure 12%, Epigenetic mod -2% and HBB splice mod -1%.
For CCOc1cccc(C(=O)Nc2cccc(-c3nnc(-c4ccc(C)cc4)o3)c2)c1 the results were Ub-GFP proteasome 4%, ERK AVP block 1%, Imprint erasure -8%, Epigenetic mod 0% and HBB splice mod 0%.
For COc1ccc(C2SCCN2S(=O)(=O)c2ccc(F)cc2)cc1OC (centres undefined) the results were Ub-GFP proteasome -2%, ERK AVP block 13µM*, Imprint erasure -3% and Epigenetic mod 0%.
For CCSc1nnc2c(n1)OC(c1ccc(C)cc1)N(C(C)=O)c1ccccc1-2 (centres undefined) the results were Imprint erasure -8%[10.9 µM].
Screening O=C(NCc1cccc(Cl)c1)C1CCN(C(=O)c2sccc2-n2cccc2)CC1 returned Imprint erasure -4%[10.9 µM].
COc1ccc(Nc2ncc3nc(-c4cccs4)c(=O)n(Cc4cccc(OC)c4)c3n2)cc1 was read as Ub-GFP proteasome 3%, ERK AVP block -16%, Imprint erasure -2%, Epigenetic mod inconclusive and HBB splice mod inconclusive.
For Cc1cccc(CNc2ncnc3ccc(-c4cccnc4)cc23)c1 the results were Ub-GFP proteasome 0%, ERK AVP block 2µM*, Imprint erasure -31%, Epigenetic mod -3%[9.22 µM] and HBB splice mod 0%.
C=CCN(Cc1cc(OC)ccc1OC)S(=O)(=O)N(C)C was read as Ub-GFP proteasome 5%, ERK AVP block 5%, Imprint erasure -19%, Epigenetic mod -2% and HBB splice mod -2%[57.5 µM].
Screening Cc1noc(C(=O)Nc2ccc3c(c2)OCO3)c1Cl returned Ub-GFP proteasome -7%, ERK AVP block -13%, Imprint erasure -75%, Epigenetic mod 3% and HBB splice mod -1%.
Cc1ccc(C(CCN)c2ccco2)cc1 (centres undefined) was read as Ub-GFP proteasome 0%, ERK AVP block -17%, Imprint erasure -32%, Epigenetic mod -3% and HBB splice mod -1%.
For CC(NC(=O)C1CCN(C(=O)c2ccc(-n3ccc4ccccc43)s2)CC1)c1ccccc1 (centres undefined) the results were Imprint erasure -8%[10.9 µM].
`COc1ccc(Cn2c(C)nc3c(c2=O)c2nc4ccccc4nc2n3Cc2ccco2)cc1` gave ERK AVP block -12%, Imprint erasure -29%, Epigenetic mod 23% and HBB splice mod 1%[0.369 µM].
For COc1cccc(C(=O)Nc2nc(-c3ccc(S(=O)(=O)N4CCOCC4)cc3)cs2)c1 the results were Ub-GFP proteasome -3%, ERK AVP block inconclusive, Imprint erasure -30%, Epigenetic mod 2% and HBB splice mod -1%.
Nc1nc(CSc2n[nH]c(-c3ccccc3)n2)nc(Nc2ccccc2)n1 was read as Ub-GFP proteasome 16%, ERK AVP block 25µM*, Imprint erasure -18%, Epigenetic mod -3% and HBB splice mod 0%.
Screening c1ccc(C2=Nn3c(nnc3-c3cc(-c4ccccc4)n[nH]3)SC2)cc1 returned ERK AVP block 25µM*, Imprint erasure -18%, Epigenetic mod 2% and HBB splice mod 2%[0.369 µM].
`CCN1CCN(CC(O)COc2cccc(OC)c2)CC1` (centres undefined) gave Ub-GFP proteasome -1%, ERK AVP block -5%, Imprint erasure -6%, Epigenetic mod -2% and HBB splice mod 1%.
`Clc1ccccc1-c1nccc(-n2ccnc2)n1` gave Ub-GFP proteasome -1%, ERK AVP block inconclusive, Imprint erasure -5%, Epigenetic mod 6%[9.22 µM] and HBB splice mod -2%.
For Cc1cc(-c2ccc(N=Nc3ccc4c(S(=O)(=O)O)cc(S(=O)(=O)O)c(N)c4c3O)c(C)c2)ccc1N=Nc1ccc2c(S(=O)(=O)O)cc(S(=O)(=O)O)c(N)c2c1O the results were Ub-GFP proteasome -1%, ERK AVP block 25µM*, Imprint erasure -44% and Epigenetic mod -1%.
COc1cc2ncnc(Nc3cccc(Cl)c3)c2cc1OC was read as Ub-GFP proteasome 2%, ERK AVP block 20µM*, Imprint erasure -4%, Epigenetic mod 1% and HBB splice mod 0%.
Cc1ccc(NC(=O)Cn2c(=O)n(Cc3nc(C)no3)c(=O)c3ccccc32)c(Cl)c1 was read as Imprint erasure 7%[10.9 µM].
`CCOc1ccc(C(=O)Nc2ccc3c(c2)OCCO3)cc1OC` gave Ub-GFP proteasome -3%, ERK AVP block -10%, Imprint erasure 0%, Epigenetic mod 3% and HBB splice mod 0%.
For CCOC(=O)Cc1csc(NC(=O)CSc2ncnc3c2cnn3-c2ccc(OC)cc2)n1 the results were Ub-GFP proteasome -4%, ERK AVP block 5µM*, Imprint erasure -77% and Epigenetic mod 1%.
For CC(C)C(c1nnnn1Cc1ccco1)N1CCN(C2CCCC2)CC1 (centres undefined) the results were Ub-GFP proteasome -4%, ERK AVP block 13%, Imprint erasure -13%, Epigenetic mod 5% and HBB splice mod -2%.
`Cc1nc(NCc2ccco2)c2oc3ccccc3c2n1` gave Ub-GFP proteasome -2%, ERK AVP block 25µM*, Imprint erasure -16%, Epigenetic mod 0% and HBB splice mod -2%[57.5 µM].
COc1ccc(CCNc2nc(C)nc3c2oc2ccccc23)cc1OC was read as Ub-GFP proteasome -3%, ERK AVP block 13µM*, Imprint erasure -18%, Epigenetic mod -2% and HBB splice mod -2%[57.5 µM].
For COc1ccc2c(c1)OC/C(=C/c1ccc(OC)c(OC)c1)C2=O the results were ERK AVP block 16µM* and Imprint erasure -45%.
O=C1NC(=O)c2cc(Nc3ccc(F)cc3)c(Nc3ccc(F)cc3)cc21 was read as Imprint erasure -11%.
For Cc1nc2c(c(=O)n1Cc1ccccc1Cl)c1nc3ccccc3nc1n2Cc1ccco1 the results were Ub-GFP proteasome 3%, ERK AVP block 25µM*, Imprint erasure -50%, Epigenetic mod 4% and HBB splice mod 9%[0.369 µM].
For COc1ccc(C2C(C#N)=C(N)N3C(=C2C#N)Sc2ccccc23)cc1 (centres undefined) the results were Ub-GFP proteasome 15%, ERK AVP block 7%, Imprint erasure 0%, Epigenetic mod 13µM* and HBB splice mod 28%.

Screening results as filed in PubChem.
